Compound activity as filed in PubChem.
Many of the other results were omitted from the sample, so hits are more common in it than they were.
Dicer processing: blocks human Dicer maturation of pre-miR-21; Q9UPY3; cat-ELCCA pre-miR-21 Dicer processing, chemiluminescence; active compounds read high; z-score at 25 µM; 6% of 47,000 active; AID 1347074; in the data active means z-score above about 3, passing the limit was not always enough;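 further: plate controls were vehicle for no effect and no enzyme for full effect; higher signal means more uncleaved substrate so more Dicer inhibition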
Numbers without * were called inactive.

SMILES	Dicer processing
Cc1ccc2oc(-c3ccc(N)cc3O)nc2c1	0.56
O=C1CC(N2CCN(c3ccccn3)CC2)C(=O)N1c1ccc(F)cc1 (centres undefined)	0.49
COc1cccc(-c2nc3cc(OC)c(OC)cc3c(=O)o2)c1	0.18
Cc1ccc(S(=O)(=O)OS(=O)(=O)c2ccc(C)cc2)cc1	-1.04
C1CN(c2nsnc2OCCOc2nsnc2N2CCOCC2)CCO1	-0.25
COc1ccc(C2C(C#N)=C(N)Oc3n[nH]c(C)c32)cc1O (centres undefined)	-3.23
O=C(Nc1sc2c(c1C(=O)Nc1ccccc1)CCCC2)c1ccco1	3.18*
O=C(c1ccco1)c1cn(CCOc2ccccc2)c2ccccc12	-0.39
Cc1cn2c3ccccc3nc2n1CCO	-0.05
COC(=O)CSc1nc(NC(C)=O)nc(C)c1Br	3.15*
CCc1nnc(NC(=O)CSc2nnnn2-c2ccccc2)s1	1.79
CCOC(=O)NC(=O)c1cn(Cc2cccs2)c(=O)[nH]c1=O	-2.1
CCOC(=O)c1c[nH]c2ccc(F)c(C#N)c2c1=O	0.23
Cc1cc(NC(=O)CCCC(=O)O)no1	0.56
N#CC1=C2N=C(N)c3ccccc3N2C2=C(C(=O)CCC2)C1c1ccc(F)cc1 (centres undefined)	0.21
CCOC(=O)c1c(C)csc1NC(=O)c1ccc(C(C)(C)C)cc1	0.92
COC(=O)C1=C(C)NC2=C(C(=O)c3ccccc32)C1c1ccc2c(c1)OCO2 (centres undefined)	1.12
O=C1c2ccccc2C(=O)N1CNc1ccc(Oc2ccc(Cl)cc2)cc1	5.27
Nc1n[nH]c(-c2ccccc2)c1-c1ccccc1	3.53*
COc1ccccc1-c1nnc2ccc3ccccc3n12	3.03*
O=[N+]([O-])c1ccc2c(c1)NC1(CCCCC1)N2	1.76
O=C(Nc1cccc(C(F)(F)F)c1)c1c(O)c2cccc3c2n(c1=O)CCC3	1.59
CC(=O)OC[C@H]1O[C@@H](NC(N)=O)[C@H](OC(C)=O)[C@@H](OC(C)=O)[C@@H]1OC(C)=O	-0.2
CCSCCOC(=O)C1=C(C)NC2=C(C(=O)CC(c3ccccc3)C2)C1c1cccc(F)c1 (centres undefined)	3.74*
COCCNC(=O)c1cc2n(n1)C(C(F)(F)F)CC(c1ccco1)N2 (centres undefined)	-0.64
SMILES	Dicer processing
Cc1nc2sccn2c1-c1csc(Nc2ccc(Br)cc2)n1	4.21*
CCCc1nn2c(=O)c(NC(=O)c3ccc(C)cc3)cnc2s1	-0.87
COc1ccc(-c2nc(C#N)c(N3CCCCC3)o2)cc1	-0.28
COc1ccc(C2C(C#N)=C(C)NC3=C2C(=O)CC(c2ccc(Cl)cc2)C3)cc1 (centres undefined)	0.16
CCOC(=O)CSc1nc2cc(Cl)ccc2n1C(C)C	0.31
Fc1ccc(N2CCN(Cc3cn[nH]c3-c3ccccc3)CC2)cc1	3.48*
O=C1C(c2cc(Cl)cc(Cl)c2)=C(O)c2ccccc21	-0.75
CSc1ccc(CN2CCN(S(=O)(=O)c3ccc(Cl)cc3)CC2)cc1	3.45*
COc1ccccc1CN1CCN(Cc2ccc3c(c2)OCO3)CC1	4.21*
CN(C)S(=O)(=O)c1ccc(/C(O)=C2\C(=O)C(=O)N(CCN3CCOCC3)C2c2ccco2)cc1 (centres undefined)	1.35
CC(C)NC(=O)c1nn2c(c1Cl)NC(c1ccc(Br)cc1)CC2C(F)(F)F (centres undefined)	-0.28
NNC(=O)CO/N=C/c1ccc(Cl)cc1Cl	0.83
O=C1CCCC2=C1C(c1cccc(OCc3ccccc3)c1)n1ncnc1N2 (centres undefined)	0.61
Cc1ccc(S(=O)(=O)N2CCOCC2)cc1C	0.17
O=C1COCC(=O)N1CCc1c[nH]c2ccccc12	-1.21
Cc1ccc2c(C)nc(NC3=NCN(Cc4ccccc4)CN3)nc2c1	-0.01
O=C(CSc1nn2cnnc2s1)N(C1CCCCC1)C1CCCCC1	1.99
CC(C)(C)C(=O)/C(C#N)=C/c1ccc(C(F)(F)F)cc1	3.16*
Cc1ccc(C2CC(C(F)(F)F)n3ncc(C(=O)NCC4CCCO4)c3N2)cc1 (centres undefined)	0.63
N/C(=N\S(=O)(=O)c1ccc(Cl)cc1)N1CCSCC1	3.56*
Fc1ccc(C2Nc3cccc4cccc(c34)N2)cc1	-0.77
COC(=O)c1csc(S(=O)(=O)NC2CCCCNC2=O)c1OC (centres undefined)	3.98*
CCOc1cc(C2c3c(oc4ccccc4c3=O)C(=O)N2c2ccccn2)ccc1O (centres undefined)	2.7
CCOC(=O)c1c(NC(=O)Nc2ccc(C)cc2)sc2c1CCN(C)C2	2.11
COC(=O)c1ccc(S(=O)(=O)NCCNc2ncc(Cl)cc2C(F)(F)F)n1C	0.44
SMILES	Dicer processing
Nc1c(C(=O)Nc2ccc(F)cc2)sc2nc3c(cc12)CCCCC3	0.8
CCOc1ccc(C2C(C(=O)OC(C)C)=C(C)NC3=C2C(=O)CC(c2ccccc2)C3)cc1 (centres undefined)	2.31
COc1ccc(-c2cc(C(F)(F)F)n3nc(C(=O)NCC4CCCO4)c(Cl)c3n2)cc1OC (centres undefined)	0.18
CC1=NN(c2ccc(C)cc2)C(=O)C1=C1SCCS1	-0.81
COc1ccc(OCCC(=O)N/N=C/C=C/c2ccccc2)cc1	0.85
O=C1SC(Nc2ccc(F)cc2)C(=O)N1c1ccccc1 (centres undefined)	1.91
CN(C)c1ccc(C2C(C#N)=C(N)Oc3c2sc2ccccc32)cc1 (centres undefined)	6.01*
O=S(=O)(c1ccc(Cl)cc1)N1CCN(c2cccc(Cl)c2)CC1	3.09*
CCOC(=O)c1c(C)oc2ccc(OC)cc12	2.23
C=CCOC(=O)c1sc(N2C(=O)c3oc4ccccc4c(=O)c3C2c2ccc(OC)cc2)nc1C (centres undefined)	0.21
CCCN1C(=O)C(O)(CC(=O)c2c(C)n[nH]c2C)c2ccccc21 (centres undefined)	0.2
CC1(C)CC(=O)C=C(SCCS(=O)(=O)c2ccccc2)S1	1.9
COc1ccc(Nc2nc(N)nc(CN3CCOCC3)n2)cc1	-0.21
